Drawing on PubChem BioAssay (NCI), this text covers growth for 37 compounds.

Several values for one entry are separate records, joined by “and”; a condition that tells them apart may be missing. Equal entries are not always repeated. The panel holds about 83,000 compounds, 20% with a hit somewhere; the sample as a whole holds those more often.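 How to read the values: 0–100, growth inhibition (40 = 60% inhibited); 0, no net growth; -100 to 0, cell death (-40 = 40% of starting cells died; -100 = all dead).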 Activity calls are given as the source filed them. Rule for the calls: active = growth percent below 10; inactive = the rest.

The first assay concerns SK-MEL-28 melanoma. Kind of assay: NCI-60 one-dose screen, 48 h (100 = growth as untreated, 0 = no growth, -100 = all killed). The settings on record: 10 µM unless noted.
In the case of `CC(C)N=c1cc2n(-c3ccc(Cl)cc3)c3ccccc3nc-2cc1Nc1ccc(Cl)cc1`, the growth is 67.7% (inactive) and 72.8% (inactive) and 57.9% (inactive). Still for that read-out and setting: the figure for `CCN(CC)CCCC(C)Nc1ccnc2cc(Oc3ccccc3)ccc12` (stereo not drawn) is 1.01% (active) and 85.5% (inactive); for `CN1C(=O)C(N=Nc2ccc([N+](=O)[O-])cc2)SC1=S` (stereo not drawn) it is 86.6% (inactive) and 95.9% (inactive).

Regarding `COc1ccccc1NC(=O)OCC#CCOC(=O)Nc1ccccc1OC`, the growth is 106% (inactive) and 88.1% (inactive). The same measure, in the same setting: the figure for `O[C@H](c1cc(C(F)(F)F)nc2c(C(F)(F)F)cccc12)[C@@H]1CCCCN1` is 94.4% (inactive) and 88.8% (inactive); for `N#C/C(=C1C=C/C(=N/O)C(Br)=C/1)c1ccccc1` it is 61.3% (inactive). Same read-out and setting: the figure for `CC1=C[C@H]2c3c(c(O)c(O)c4oc5cc(O)cc(O)c5c(=O)c34)[C@H](c3cc(O)c(O)c4oc5cc(O)cc(O)c5c(=O)c34)[C@H]2C(C)(C)C1` is 10.3% (inactive) and -22.8% (active); for `COc1ccc(/C(C#N)=C/c2ccccn2)cc1` it is 107% (inactive) and 139% (inactive). As to `CC(=O)Oc1cc(C(=O)O)cc(OC(C)=O)c1OC(C)=O`, the growth was 115% (inactive) and 99.3% (inactive). Still for that read-out and setting: with `COc1ccc(Cn2c(NCCN=C(N)N)nc(=O)n(Cc3ccc(F)cc3)c2=O)cc1` the figure was 103% (inactive) and 97.9% (inactive).

For another assay, the system named is SK-MEL-2 melanoma. Described as above. The settings on record: 10 µM unless noted.
With `CN(C)c1ccc(C(=C2C=CC(=[N+](C)C)C=C2)c2ccccc2Cl)cc1`, the growth is -57.7% (active) and -52.4% (active). The same measure, in the same setting: with `Nc1ccccc1SC1CC(=O)N(c2cccc3ccccc23)C1=O` (stereo not drawn) the figure was 92.6% (inactive); with `CC(=O)Nc1cccc2c1CCCC2`, 82.6% (inactive) and 75% (inactive). `CCN1CCN(CCNc2nccc(-c3c(-c4cccc(O)c4)nc4sccn34)n2)S1(=O)=O`: the growth was 11.2% (inactive) and 27.5% (inactive). The same measure, in the same setting: the figure for `NC(=O)c1ccccc1OCC(O)CO` (stereo not drawn) is 103% (inactive); for `N/C(=N\N=C\c1ccc2c(c1)OCO2)N/N=C\c1ccc2c(c1)OCO2` it is 103% (inactive) and 136% (inactive); for `N#C/C(=C/c1c(O)ccc2ccccc12)C(N)=O` it is 87.6% (inactive). In the case of `Cc1cc(O)c2c(c1)C(=O)c1cc(O)cc(O)c1C2=O`, the growth is 94.9% (inactive) and 85.1% (inactive). In the case of `CCN(CC)CCC(CNc1ccnc2cc(Cl)ccc12)c1ccc(OC)cc1` (stereo not drawn), the growth is 101% (inactive) and 61.7% (inactive). Same read-out and setting: with `O=[N+]([O-])c1ccc2nc3c4ccccc4c4ccccc4c3nc2c1` the figure was 97.6% (inactive); with `COc1cc2nc(N3CCC[C@@H](NC(=O)C4COc5ccccc5O4)C3)nc(N)c2cc1OC` (stereo partly drawn), 112% (inactive) and 107% (inactive); with `NC(=S)NN=C1CCC(C2CCCCC2)CC1` (stereo not drawn), 96% (inactive) and 90.2% (inactive). Turning to `Cc1ccc2nc3c(nc2c1)-c1cccc2cccc-3c12`, the growth is 107% (inactive).

On to `CC(C)N=c1cc2n(-c3ccc(Cl)cc3)c3ccccc3nc-2cc1Nc1ccc(Cl)cc1`, for which the growth is -32.7% (active) and 0.294% (active) and -36.1% (active). As to `N#C/C(=C1C=C/C(=N/O)C(Br)=C/1)c1ccccc1`, the growth was -22.3% (active). For the compound `CC(=O)Oc1cc(C(=O)O)cc(OC(C)=O)c1OC(C)=O`, the growth is 119% (inactive) and 107% (inactive). The same measure, in the same setting: the figure for `COc1ccc(Cn2c(NCCN=C(N)N)nc(=O)n(Cc3ccc(F)cc3)c2=O)cc1` is 101% (inactive).

Another assay deals with EKVX NSCLC. The description is as above. The settings on record: 10 µM unless noted.
Turning to `CC1CCCC(=O)O1` (stereo not drawn), the growth is 102% (inactive).

As to `Cc1ccc(S(=O)(=O)NCN2C(=O)c3ccccc3C2=O)cc1`, the growth is 119% (inactive). The same measure, in the same setting: with `O=C(N/N=C/c1cccc2ccccc12)C1CC1` the figure was 72.5% (inactive) and 53% (inactive).

Turning to `CN(C)CCCNC1=C(Cl)C(=O)c2ccccc2C1=O`, the growth was 30.2% (inactive) and -44.6% (active).

Consider `COc1ccc2nc(Cl)cc(C)c2c1`, for which the growth is 80.4% (inactive) and 97.6% (inactive).

For `CN(C)c1ccc(C(=C2C=CC(=[N+](C)C)C=C2)c2ccccc2Cl)cc1`, the growth was 15.9% (inactive) and -34.1% (active). With `OCc1ccccn1`, the growth is 110% (inactive). Same read-out and setting: the figure for `CC(=O)Nc1cccc2c1CCCC2` is 96.6% (inactive) and 94.7% (inactive); for `CCN1CCN(CCNc2nccc(-c3c(-c4cccc(O)c4)nc4sccn34)n2)S1(=O)=O` it is 110% (inactive) and 111% (inactive); for `Nc1ccccc1Nc1ccccc1` it is 96.4% (inactive). With `N/C(=N\N=C\c1ccc2c(c1)OCO2)N/N=C\c1ccc2c(c1)OCO2`, the growth is 113% (inactive). Same read-out and setting: the figure for `Oc1ccc(/C=C/c2ccccc2)cc1` is 76.9% (inactive) and 108% (inactive); for `COc1ccc2ccccc2c1/C=N/N1CCCCC1` it is 93.6% (inactive); for `O=C(Nc1cccc(-n2ccc3c(NC(=O)c4ccccc4)nccc32)c1)c1ccc(Cl)c(C(F)(F)F)c1` it is 38% (inactive) and 87.3% (inactive). Turning to `CCOc1ccc(Nc2c3ccccc3nc3ccccc23)cc1`, the growth was 42.8% (inactive) and 42.1% (inactive). On the same count and under the same terms, with `CCOc1ccc2cc(-c3nn(CC4CCN(C)CC4)c4ncnc(N)c34)ccc2c1` the figure was 101% (inactive) and 56.5% (inactive); with `S=C(S)N1CCCC1`, 114% (inactive) and 99% (inactive); with `O=C1C2=C(C(=O)c3ccccc31)C(O)(S(=O)(=O)O)C(O)(S(=O)(=O)O)C1N=CC=CC21` (stereo not drawn), 36.4% (inactive) and 30.5% (inactive). For the compound `Cc1cc(O)c2c(c1)C(=O)c1cc(O)cc(O)c1C2=O`, the growth is 68% (inactive) and 77.3% (inactive). For `CCN(CC)CCC(CNc1ccnc2cc(Cl)ccc12)c1ccc(OC)cc1` (stereo not drawn), the growth was 69.6% (inactive) and 85.6% (inactive). For the compound `O=[N+]([O-])c1ccc2nc3c4ccccc4c4ccccc4c3nc2c1`, the growth is 81.8% (inactive). As to `NC(=S)NN=C1CCC(C2CCCCC2)CC1` (stereo not drawn), the growth was 78.9% (inactive) and 82.6% (inactive).

Regarding `Cc1ccc2nc3c(nc2c1)-c1cccc2cccc-3c12`, the growth was 71.4% (inactive). In the case of `CC(C)N=c1cc2n(-c3ccc(Cl)cc3)c3ccccc3nc-2cc1Nc1ccc(Cl)cc1`, the growth was 39.6% (inactive) and 23% (inactive) and 12.3% (inactive). On the same count and under the same terms, with `CCN(CC)CCCC(C)Nc1ccnc2cc(Oc3ccccc3)ccc12` (stereo not drawn) the figure was 83.7% (inactive) and 74.9% (inactive). Regarding `CN1C(=O)C(N=Nc2ccc([N+](=O)[O-])cc2)SC1=S` (stereo not drawn), the growth is 117% (inactive) and 82% (inactive). Still for that read-out and setting: with `COc1ccccc1NC(=O)OCC#CCOC(=O)Nc1ccccc1OC` the figure was 99% (inactive) and 96.1% (inactive); with `O[C@H](c1cc(C(F)(F)F)nc2c(C(F)(F)F)cccc12)[C@@H]1CCCCN1`, 65.5% (inactive) and 82.8% (inactive). In the case of `CC1=C[C@H]2c3c(c(O)c(O)c4oc5cc(O)cc(O)c5c(=O)c34)[C@H](c3cc(O)c(O)c4oc5cc(O)cc(O)c5c(=O)c34)[C@H]2C(C)(C)C1`, the growth was 21.4% (inactive) and -31.9% (active). With `COc1ccc(/C(C#N)=C/c2ccccn2)cc1`, the growth was 90.1% (inactive) and 99.5% (inactive). As to `CC(=O)Oc1cc(C(=O)O)cc(OC(C)=O)c1OC(C)=O`, the growth was 84.3% (inactive) and 105% (inactive).
